From PubChem BioAssay AID720504 (National Center for Advancing Translational Sciences (NCATS), 2013)
Out of some 360,000 compounds screened, about 10,000 (2.8%) were called active. Inconclusive results (about 4%) are left out. This is one part of a sample in which actives are shown more often than they occur. Values without a mark were called inactive. Calls come from the whole dose curve; as a rule, active = well fitted inhibition curve with a large enough effect; inconclusive = small, poorly fitted or top-dose-only effect; inactive = flat fitted curve, though single readings scatter.

biological target: Serine/threonine-protein kinase PLK1 (Homo sapiens) (UniProt P53350); experiment: qHTS for Inhibitors of PLK1-PDB (polo-like kinase 1 - polo-box domain): Primary Screen; conditions: Plk1 PBD binding of FITC phosphopeptide, fluorescence polarization; note: nearly all actives have a fitted effect of over 65% in size; for max response, negative = inhibition: series mostly up to about 57 µM
Sequence (P53350 whole entry, looked up, the tested form may be a part): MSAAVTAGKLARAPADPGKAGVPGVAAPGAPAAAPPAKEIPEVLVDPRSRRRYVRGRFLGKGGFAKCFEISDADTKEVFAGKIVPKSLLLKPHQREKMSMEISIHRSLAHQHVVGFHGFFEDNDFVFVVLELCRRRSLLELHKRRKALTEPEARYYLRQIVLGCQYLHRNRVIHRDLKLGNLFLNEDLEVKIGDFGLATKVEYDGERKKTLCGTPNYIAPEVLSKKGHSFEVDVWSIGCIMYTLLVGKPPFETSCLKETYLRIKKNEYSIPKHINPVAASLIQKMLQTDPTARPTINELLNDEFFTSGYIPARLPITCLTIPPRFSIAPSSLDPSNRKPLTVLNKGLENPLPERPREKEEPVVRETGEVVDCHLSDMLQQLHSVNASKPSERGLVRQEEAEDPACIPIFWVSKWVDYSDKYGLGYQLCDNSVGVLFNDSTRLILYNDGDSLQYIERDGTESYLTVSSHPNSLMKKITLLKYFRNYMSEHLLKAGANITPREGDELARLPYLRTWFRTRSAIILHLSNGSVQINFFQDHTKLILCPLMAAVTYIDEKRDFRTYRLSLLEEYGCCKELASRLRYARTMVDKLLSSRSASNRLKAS
% is set by controls: 0 for no effect and ±100 for the full control effect; potency is the fitted concentration of half-maximal effect.

| SMILES | max response, negative = inhibition | Potency |
| --- | --- | --- |
| O=C(COc1ccc(S(=O)(=O)Nc2cccc(C(F)(F)F)c2)cc1)N1CCOCC1 | -3.59% | – |
| CCOC(=O)CNC(=O)c1nn(-c2cccc(OC)c2)c(=O)c2ccccc12 | -5.49% | – |
| Cc1cccc(NC(=S)N2CCC(C(=O)c3ccc(F)cc3)CC2)c1 | – | 2.99 µM (active) |
| CC(=O)c1ccc(-c2cnc3c(NC=O)cc(-c4cccc(NS(C)(=O)=O)c4)cn23)cc1 | 2.12% | – |
| Cc1nc(C(F)(F)F)ccc1C(=O)N1CCC1(C)C(=O)NS(=O)(=O)c1ccccc1Cl (configuration not stated) | -15.4% | – |
| Cc1csc(NC(=O)Nc2ccccc2[N+](=O)[O-])n1 | 3.11% | – |
| CS(=O)(=O)c1cccc(-c2ccc3nncn3c2)c1 | -8.79% | – |
| NC(c1csc(NC(=O)Nc2cccc(C(F)(F)F)c2)n1)C1CCCCC1 (configuration not stated) | -5.95% | – |
| COc1ccc(C(C(=O)NC(C)(C)C)N(Cc2ccc(F)cc2)C(=O)CCC(=O)Nc2cc(C)on2)cc1 (configuration not stated) | -11.5% | – |
| CCCC(=O)N1CCC1(C)C(=O)NCc1ccc(C(C)C)cc1 (configuration not stated) | -11.6% | – |
| CCc1nnc(NS(=O)(=O)c2ccc(NC(=O)c3cccc(OC(F)(F)C(F)F)c3)cc2)s1 | -23.6% | – |
| Cc1csc(=O)n1CCC(=O)OCC(=O)Nc1ccc(N2CCOCC2)cc1 | 1% | – |
| O=C(Nc1ccc(S(=O)(=O)N2CCOCC2)cc1)C1CCN(S(=O)(=O)c2ccc(Cl)cc2)CC1 | 3.5% | – |
| COc1cccc(NC(=O)CN2CCN(CC(=O)Nc3ccccc3Cl)CC2)c1 | -1.84% | – |
| OC(c1cc(Cl)cc(Cl)c1)c1ncc(-c2ccccc2C(F)(F)F)[nH]1 (configuration not stated) | 4.04% | – |
| O=CNc1cc(-c2ccc(C(=O)N3CCOCC3)cc2)cn2c(-c3ccc(F)cc3)cnc12 | -25.7% | – |
| N#Cc1ccc(C(C(=O)NCc2ccccc2)n2c(=O)c(-c3ccco3)nc3ccccc32)cc1 (configuration not stated) | -22.3% | – |
| NCCCCC(C(=O)O)N(C(=O)OCc1ccccc1)C(=O)OCc1ccccc1 (configuration not stated) | -19.2% | – |
| CC1=NN(C(=O)c2ccc(Br)cc2)C(O)(c2ccccc2)C1 (configuration not stated) | -4.08% | – |
| O=C(NCc1ccc2c(c1)OCO2)c1cc(F)c(F)cc1Cl | -7.37% | – |
| COc1ccccc1Cc1c(-c2ccc(Cl)cc2)nc2ccc(Cl)cn12 | -19.7% | – |
| COc1ccc(NC(=O)C2C3C=CC(C3)C2C(=O)NCc2ccccn2)c(OC)c1 (configuration not stated) | – | 26.7 µM (active) |

| SMILES | max response, negative = inhibition | Potency |
| --- | --- | --- |
| S=c1ccc2ccccc2[nH]1 | – | 10.6 µM (active) |
| CCNC(=O)c1cnn(-c2ccccc2)c1-c1ccccc1 | -11.7% | – |
| COc1ccc(-c2nc(SCC(=O)N3CCCC3)n[nH]2)cc1 | -1.92% | – |
| COc1ccc(NC(=O)C2C3CCC(O3)C2C(=O)O)cc1OC (configuration not stated) | 4.35% | – |
| COc1ccccc1-n1c(SCC(=O)O)nc2sc3c(c2c1=O)CCC3 | -11.7% | – |
| CN(C)/C=C/C(=O)c1ccccc1F | -6.3% | – |
| CC(=O)Nc1cc(-c2ccccc2N(C)C)cn2c(-c3ccc(F)c(Cl)c3)cnc12 | -6.53% | – |
| Cn1c2c(c(=O)n(C)c1=O)C(c1cccc(F)c1)C(C#N)=C(N)O2 (configuration not stated) | -22.7% | – |
| CC(C)NC(=O)C1(C)CCCCCN1C(=O)c1ccc(-c2ccccc2)cc1 (configuration not stated) | -8.92% | – |
| COCC(=O)N(C)C[C@H]1Oc2cc(Br)ccc2S(=O)(=O)N([C@H](C)CO)C[C@H]1C | 4.87% | – |
| O=C(Nc1ccc(N2CCOCC2)cc1)c1cccc(S(=O)(=O)N2CCOCC2)c1 | -5.11% | – |
| COc1ccc(NC(=O)C(NC(C)=O)C(=O)NCc2ccccc2Cl)cc1 (configuration not stated) | – | 15 µM (active) |
| O=C(C1CCN(Cc2ccc(Cl)cc2)CC1)N1CCN(Cc2ccc3c(c2)OCO3)CC1 | 2.77% | – |
| Cc1cc(NC(=O)CCC(=O)N(CC(=O)NCC2CCCO2)c2ccccc2C)no1 (configuration not stated) | -1.5% | – |
| COc1ccc(C(=O)N2CCCN(C)CC2)c(OC)c1 | 1.15% | – |
| Cc1ccc(C(=O)Nc2c(-c3ccccc3)[nH][nH]c2=O)cc1 | – | 23.8 µM (active) |
| COc1ccc(/C=C(\C#N)C(=O)OCC(=O)N(C)C2CCS(=O)(=O)C2)cc1 (configuration not stated) | -10.5% | – |
| COc1cccc(-c2cc3nc(NCCOc4ccccc4Cl)n(C)c(=O)c3s2)c1 | -5.38% | – |
| CC1(C(=O)NS(=O)(=O)c2ccc(C#N)cc2)CCN1C(=O)CC1CCCC1 (configuration not stated) | 1.71% | – |
| OC[C@H]1O[C@@H](c2nc(-c3nc(-c4ccc(F)cc4)no3)cs2)[C@H](O)[C@@H](O)[C@H]1O | -9.06% | – |
| Cc1nnc(SCC(=O)N2CCOCC2)[nH]c1=O | -7.51% | – |
| CC1(C(=O)Nc2ccc3c(c2)OCCO3)CN(S(C)(=O)=O)CC(=O)N1Cc1cccc(F)c1 (configuration not stated) | -14.7% | – |

| SMILES | max response, negative = inhibition | Potency |
| --- | --- | --- |
| CCN1CCC2(CC1)N=C(c1ccc(F)cc1)C(=S)N2C(=O)c1ccc(C)cc1 | – | 15 µM (active) |
| O=C(Cn1nc(CNc2ccc(Cl)cc2)[n+]2c1CCCCC2)c1ccc(Cl)cc1 | – | 21.2 µM (active) |
| COc1cccc(C(NC(C)=O)c2nc(-c3ccccc3OC)cs2)c1 (configuration not stated) | -10% | – |
| O=c1cc(-c2ccccc2)nc(N2CCCCC2)[nH]1 | – | 23.8 µM (active) |
| O=C1CSC(=S)N1c1ccc(Cl)c(Cl)c1 | – | 26.7 µM (active) |
| O=C(NCc1ccccc1)C(c1ccc(F)cc1)N1CCN(C(=O)C2CCCO2)CC1 (configuration not stated) | 1.19% | – |
| Nc1ncnc2c1ncn2[C@@H]1O[C@H](C(=O)NS(=O)(=O)c2c(Cl)nc3sccn23)[C@@H](O)[C@H]1O | -12.2% | – |
| COc1ccc(NC(=O)CSc2ncnc3[nH]ncc23)cc1 | – | 3.77 µM (active) |
| COc1ccc(CCNC(=O)CS(=O)(=O)Cc2nc(-c3ccc(C)cc3)oc2C)cc1OC | -18.7% | – |
| CCS(=O)(=O)C1=NSC2=NC(=O)/C(=C\c3ccc(OS(=O)(=O)c4ccccc4)cc3)C(=N)N21 | – | 29.9 µM (active) |
| Cc1ccc(-c2nc3ccc(Br)cn3c2Cc2ccccc2C(F)(F)F)cc1 | -28.5% | – |
| Nc1nc(CSc2nnnn2-c2ccccc2)nc(Nc2ccccc2)n1 | 0.127% | – |
| Cn1c(=O)oc2cc(S(=O)(=O)NCCC(=O)NCc3ccccc3Cl)ccc21 | – | 23.8 µM (active) |
| CCOc1ccc(C(=O)COC(=O)c2ccc(-n3cnnn3)cc2)cc1 | 2.47% | – |
| CCN1CCCC1CNC(=O)c1ccc2c(c1)NC(=O)/C(=C\c1ccccc1F)S2 (configuration not stated) | 0.0941% | – |
| CCc1nc2c(OCc3cccc(OC)c3)cccn2c1N(C)C(=O)C(C)C | -12% | – |
| O=C(COc1ccccc1F)Nc1nc(-c2ccccn2)cs1 | – | 11.9 µM (active) |
| CCOC(=O)C1C(C)C(C(C)(C)C)N(S(=O)(=O)c2ccc(C)cc2)C1c1ccccc1 (configuration not stated) | -10.1% | – |
| COc1ccc(C(C)(C)C)cc1NC(=O)CN(C)C1=NS(=O)(=O)c2ccccc21 | -6.05% | – |
| Cn1c(=O)[nH]c(=O)c2c1[nH]c(=S)n2Cc1ccccc1 | – | 23.8 µM (active) |
| Cc1ccc(S(=O)(=O)N2C[C@H]3C(=O)C[C@@H](c4cccc5ccccc45)N(S(=O)(=O)c4ccc(C)cc4)[C@H]3C[C@H]2c2ccc(Cl)cc2)cc1 | -18.3% | – |
| O=S(=O)(NCc1ccccc1)c1ccc(S(=O)(=O)N2CCCC2)cc1 | – | 26.7 µM (active) |

| SMILES | max response, negative = inhibition | Potency |
| --- | --- | --- |
| C[C@H]1CN([C@@H](C)CO)C(=O)CCCn2cc(nn2)CO[C@@H]1CN(C)C(=O)Nc1ccccc1 | -14% | – |
| O=C(NCc1ccc(F)cc1)c1cc(C2CCCCN2C(=O)c2cccs2)on1 (configuration not stated) | -1.47% | – |
| Nc1nnn(CC(=O)N/N=C/c2ccc(O)cc2)n1 | -3.01% | – |
| CCCCc1nnc(NC(=O)CSc2nc(C)cc(=O)[nH]2)s1 | -4.5% | – |
| CN(C)S(=O)(=O)c1ccc2oc(SCC(=O)Nc3ccccc3F)nc2c1 | -21.2% | – |
| O=S1(=O)CC(N2CCN(Cc3ccccc3F)CC2)CN1Cc1cn(Cc2cccc(C(F)(F)F)c2)nn1 (configuration not stated) | -2.54% | – |
| COC(=O)c1c(C)[nH]c(C)c1-c1ccc([N+](=O)[O-])cc1 | -17.8% | – |
| C[C@@H]1CN([C@@H](C)CO)C(=O)c2cc(NS(C)(=O)=O)ccc2O[C@@H](C)CCCCO[C@H]1CN(C)C(=O)Nc1ccc2c(c1)OCO2 | -18.5% | – |
| N#Cc1c(-c2ccccc2)nc(SCc2cccc(C(F)(F)F)c2)[nH]c1=O | – | 23.8 µM (active) |
| CC(=O)NS(=O)(=O)c1ccc(NC(=S)NC(=O)C(C)(C)C)cc1 | -8.92% | – |
| CC(C)C1CCN(C(=O)C2CCC(=O)N(C3CCCCCC3)C2)CC1 (configuration not stated) | 0.565% | – |
| CC(C)[C@@H](NC(=O)OC(C)(C)C)C(=O)NCC1CCC(C(=O)N[C@@H](Cc2ccccc2)C(=O)O)CC1 (some centres not stated) | 3.75% | – |
| Cc1ccc(-c2ccc(C3=CC(=O)CC(C)(C)C3=O)cc2)cc1 | -0.955% | – |
| CC(C)c1nc(SCC(=O)Nc2cccc(C(=O)O)c2)c2c3c(sc2n1)CCCC3 | – | 42.3 µM (active) |
| O=C(c1cccc(F)c1)N1CCN(c2ccc([N+](=O)[O-])c(N3CCCCC3)c2)CC1 | -8.34% | – |
| O=C(CSc1cccc[n+]1[O-])NCCCc1ccccc1 | -10.9% | – |
| CC1CCN(c2nc3c(c(=O)[nH]c(=O)n3C)n2CCCc2ccccc2)CC1 | -10.5% | – |
| O=S1(=O)CC(N2CCN(CCO)CC2)CN1Cc1cn(Cc2cccc(Cl)c2)nn1 (configuration not stated) | -6.24% | – |
| CC1Cc2[nH][nH]c(=O)c2C(C2CC2)O1 (configuration not stated) | -23.1% | – |
| COc1cccc(CNc2nc(NCc3cccs3)nc3ccsc23)c1 | -6.78% | – |
| O=C(c1ccc(Cl)c(Cl)c1)N1CCCC1 | -20.7% | – |
